These results are taken from PubChem BioAssay (NCI).

Molecules are shown by their SMILES. This is part of a sample that, as a whole, favours compounds with a hit. Of some 83,000 tested, about 20% had one in any assay.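 Negative percent growth values reflect cell death: -40 means 40% of the cells present at the start died, and -100 means all died.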 A number with no mark means an inactive call. Active and inactive are the calls of the source. Rule for the calls: active = growth percent below 10; inactive = the rest.

Test systems include NCI-H23 lung; NCI-H226 lung; NCI-H322M lung; HOP-62 NSCLC; NCI-H460 lung; HOP-92 NSCLC; NCI-H522 lung; A549/ATCC NSCLC; 786-0 renal; COLO 205 colon; DU-145 prostate; K-562 leukemia; MALME-3M melanoma; MDA-MB-231 breast; RXF 393 renal; SF-268 CNS; SF-295 CNS; UACC-257 melanoma; M14 melanoma; SF-539 CNS.
What all share (assay): NCI-60 one-dose screen, 48 h (100 = growth as untreated, 0 = no growth, -100 = all killed)
What all share (details): 10 µM unless noted

As for `Nc1ccc2ccccc2c1-c1c(N)ccc2ccccc12`, the growth with NCI-H23 lung is 41.6%; with NCI-H226 lung, 73.5%; with NCI-H322M lung, 39.7%; with HOP-62 NSCLC it was 43%; in the experiment with NCI-H460 lung, 20.2%; in the experiment with HOP-92 NSCLC, 52.9%. Also, the growth in the experiment with NCI-H522 lung is 37.1%; in the experiment on A549/ATCC NSCLC, 19.9%; with 786-0 renal it was 49.3%; in the experiment on COLO 205 colon, 5.44% (active); in the experiment on DU-145 prostate, 25.8%; with K-562 leukemia, 18.7%. The growth in the experiment on MALME-3M melanoma is 42.4%; in the experiment on MDA-MB-231 breast it was 43%; in the experiment on RXF 393 renal it was 6.23% (active); in the experiment on SF-268 CNS, 54.1%; in the experiment with SF-295 CNS, 13.8%; with UACC-257 melanoma, 18%. In addition, the growth in the experiment on M14 melanoma is 19.5%.

Turning to `O=C(CCl)Nc1ccccc1SCc1cc(Cl)cc2c1OCOC2`, the growth in the experiment on NCI-H23 lung was 82.7%; in the experiment with NCI-H226 lung it was 82.8%; with NCI-H322M lung, 89.7%; in the experiment on HOP-62 NSCLC, 100%; in the experiment on NCI-H460 lung, 105%; in the experiment on HOP-92 NSCLC, -6.11% (active). Besides, the growth in the experiment on NCI-H522 lung was -74.8% (active); in the experiment with A549/ATCC NSCLC, 96.5%; in the experiment with 786-0 renal it was 99.6%; in the experiment with COLO 205 colon, 95.7%; in the experiment with DU-145 prostate, 101%; with K-562 leukemia, 32.1%. The growth is -69.1% (active) in the experiment with MALME-3M melanoma; 88.6% with MDA-MB-231 breast; 77.1% with RXF 393 renal; 93.8% with SF-268 CNS; 94% in the experiment on SF-295 CNS; 93.5% in the experiment on SF-539 CNS. The results for the growth with UACC-257 melanoma and in the experiment on M14 melanoma were 101% and 69.8%, respectively.

`NC(=S)c1c(N)n(C2OC(CO)C(O)C2O)c2ncnc(N)c12` (stereo unspecified): the growth with NCI-H23 lung was -0.783% (active); with NCI-H226 lung it was 14%; in the experiment with NCI-H322M lung, -25.8% (active); in the experiment on HOP-62 NSCLC, 3.76% (active); in the experiment with NCI-H460 lung it was -0.26% (active); in the experiment on HOP-92 NSCLC it was -21.5% (active). For the same compound, the growth with NCI-H522 lung is -53.5% (active); in the experiment on A549/ATCC NSCLC it was 5.46% (active); in the experiment on 786-0 renal, -0.846% (active); with COLO 205 colon, -50.9% (active); in the experiment with DU-145 prostate, 4.75% (active); in the experiment with K-562 leukemia, -17.2% (active). The growth in the experiment with MALME-3M melanoma was -53.4% (active); in the experiment with MDA-MB-231 breast it was 29.7%; with RXF 393 renal, -69.3% (active); with SF-268 CNS, -3.78% (active); in the experiment on SF-295 CNS, -0.294% (active); in the experiment on SF-539 CNS it was -51.2% (active). In addition, the growth in the experiment on UACC-257 melanoma is -10.2% (active); in the experiment with M14 melanoma, -24.5% (active).

Regarding `O=C(Nc1ccc([N+](=O)[O-])cc1)C(=O)Nc1ccc([N+](=O)[O-])cc1`, the growth with NCI-H23 lung was 100%; in the experiment with NCI-H226 lung it was 96.9%; in the experiment with NCI-H322M lung it was 101%; with HOP-62 NSCLC, 81%; in the experiment on NCI-H460 lung, 103%; with HOP-92 NSCLC, 95.4%. The growth in the experiment on NCI-H522 lung was 77.3%; in the experiment on A549/ATCC NSCLC, 67.7%; with 786-0 renal, 110%; in the experiment with COLO 205 colon, 101%; in the experiment on DU-145 prostate, 110%; in the experiment on K-562 leukemia, 106%. Moreover, the growth was 105% with MALME-3M melanoma; 98.1% with MDA-MB-231 breast; 109% in the experiment with RXF 393 renal; 100% in the experiment with SF-268 CNS; 102% with SF-295 CNS; 77.7% in the experiment with UACC-257 melanoma. The growth in the experiment with M14 melanoma is 104%.

As for `C=C(C)COc1ccc(C(C)(C)C)cc1`, the growth is 108% with NCI-H23 lung; 95.8% with NCI-H226 lung; 102% in the experiment on NCI-H322M lung; 91.2% with HOP-62 NSCLC; 104% in the experiment with NCI-H460 lung; 99.3% with HOP-92 NSCLC. Moreover, the growth in the experiment on NCI-H522 lung is 90.8%; in the experiment with A549/ATCC NSCLC it was 91.2%; in the experiment with 786-0 renal it was 101%; with COLO 205 colon, 104%; with DU-145 prostate, 107%; in the experiment with K-562 leukemia it was 106%. The growth with MALME-3M melanoma was 116%; in the experiment on MDA-MB-231 breast it was 102%; in the experiment on RXF 393 renal it was 99.5%; in the experiment on SF-268 CNS it was 99.8%; in the experiment with SF-295 CNS it was 101%; with SF-539 CNS, 102%. The growth was 82.6% with UACC-257 melanoma and 102% with M14 melanoma.

As for `COC(c1ccc2c(c1)OCO2)C(C)Br` (stereo unspecified), the growth in the experiment on NCI-H23 lung is 95.2%; in the experiment with NCI-H226 lung, 93.1%; with NCI-H322M lung, 100%; in the experiment with HOP-62 NSCLC, 82.8%; with NCI-H460 lung, 104%; with HOP-92 NSCLC it was 74.9%. Also, the growth with NCI-H522 lung is 84.6%; in the experiment with A549/ATCC NSCLC, 94%; with 786-0 renal, 112%; in the experiment with COLO 205 colon it was 94.5%; in the experiment with DU-145 prostate, 109%; in the experiment on K-562 leukemia, 87.3%. Also, the growth was 98.3% with MALME-3M melanoma; 94.8% in the experiment with MDA-MB-231 breast; 99.9% with RXF 393 renal; 107% with SF-268 CNS; 101% in the experiment with SF-295 CNS; 92.5% with SF-539 CNS. Further, in the experiment on M14 melanoma, the growth was 97.1%.

For the compound `CC1(C)OC2C(CO)OC(n3ccc(=O)[nH]c3=O)C2O1` (stereo unspecified), the growth was 102% in the experiment with NCI-H23 lung; 98.4% with NCI-H226 lung; 92.5% in the experiment on NCI-H322M lung; 88.9% in the experiment with HOP-62 NSCLC; 100% with NCI-H460 lung; 82.8% in the experiment on HOP-92 NSCLC. The growth in the experiment with NCI-H522 lung is 81.5%; in the experiment with A549/ATCC NSCLC, 73.2%; in the experiment with 786-0 renal, 105%; with COLO 205 colon it was 100%; in the experiment on DU-145 prostate, 112%; in the experiment on K-562 leukemia it was 110%. Also, the growth with MALME-3M melanoma is 85.2%; in the experiment on MDA-MB-231 breast, 92.9%; in the experiment on RXF 393 renal, 113%; in the experiment with SF-268 CNS, 102%; in the experiment on SF-295 CNS it was 104%; in the experiment on UACC-257 melanoma it was 75.7%. In the experiment on M14 melanoma, the growth was 105%.

With `COc1ccc(C)cc1NC(=O)SC(C)C`, the growth in the experiment on NCI-H23 lung was 102% [100 µM]; in the experiment on NCI-H226 lung, 89.6% [100 µM]; with NCI-H322M lung, 104% [100 µM]; with HOP-62 NSCLC, 97% [100 µM]; in the experiment on NCI-H460 lung, 103% [100 µM]; with HOP-92 NSCLC it was 103% [100 µM]. The growth in the experiment with NCI-H522 lung was 88.7% [100 µM]; in the experiment on A549/ATCC NSCLC, 104% [100 µM]; with 786-0 renal it was 102% [100 µM]; in the experiment on COLO 205 colon it was 132% [100 µM]; in the experiment with DU-145 prostate it was 103% [100 µM]; in the experiment on K-562 leukemia it was 92.5% [100 µM]. Further, the growth in the experiment with MALME-3M melanoma is 98.8% [100 µM]; in the experiment with MDA-MB-231 breast it was 92.1% [100 µM]; in the experiment on RXF 393 renal, 102% [100 µM]; in the experiment with SF-268 CNS, 97.3% [100 µM]; with SF-295 CNS it was 105% [100 µM]; with SF-539 CNS it was 97.6% [100 µM]. Besides, the growth was 98.8% [100 µM] in the experiment with UACC-257 melanoma and 110% [100 µM] in the experiment with M14 melanoma.
